High-throughput results: PubChem, National Center for Advancing Translational Sciences (NCATS)
IL1B secr inh – inflammasome signaling inhibition, IL-1 beta readout. THP-1 LPS/ATP IL-1B secretion, AlphaLISA, 16 h; active compounds read low. activity change, % at 57.5 µM. 4.7% of 360,000 active. AID 743279; in the data active = activity change below about -50%; inconclusive = mostly about -30% to -49%
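THP-1 cells pretreated 1 hr with compounds (up to 57.5 uM final), then stimulated with LPS (250 ng/mL final) plus ATP (1.25 mM final); secreted IL-1B measured by AlphaLISA after 16 hr, decreased signal indicating inhibition.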
HT1080 IDH1KD tx – toxicity to HT-1080 IDH1 knockdown cells (counter line); HT-1080 IDH1 knockdown viability, ATP luminescence, 48 h; Potency, µM (top dose mostly 46.1 µM), for the others: at the highest dose activity, negative = toxicity, most hits filed as cytotoxic; 2% of 360,000 active;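 also: potency is read from the fitted curve at half-maximal effect; 0% = DMSO wells and -100% = cell-free medium wells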
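HT-1080-IDH1KD cells (IDH1 knocked down), 750/well in RPMI with 5% FBS, treated with compound 48 h at 37 degrees C. Viability by CellTiter-Glo luminescence, normalised to DMSO and no-cell wells; concentration-response curves classed.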
ALOX12 inh – inhibitors of human 12S-lipoxygenase ALOX12; P18054; purified 12hLO, xylenol orange hydroperoxide absorbance; Potency, µM (titrated, usually from 108 µM), inactives show top-dose activity change, negative = inhibition, actives largely listed as inhibitors; 1.1% of 580,000 active; AID 1671190; also: potency is read from the fitted curve at half-maximal effect
Target sequence (P18054 whole entry, looked up): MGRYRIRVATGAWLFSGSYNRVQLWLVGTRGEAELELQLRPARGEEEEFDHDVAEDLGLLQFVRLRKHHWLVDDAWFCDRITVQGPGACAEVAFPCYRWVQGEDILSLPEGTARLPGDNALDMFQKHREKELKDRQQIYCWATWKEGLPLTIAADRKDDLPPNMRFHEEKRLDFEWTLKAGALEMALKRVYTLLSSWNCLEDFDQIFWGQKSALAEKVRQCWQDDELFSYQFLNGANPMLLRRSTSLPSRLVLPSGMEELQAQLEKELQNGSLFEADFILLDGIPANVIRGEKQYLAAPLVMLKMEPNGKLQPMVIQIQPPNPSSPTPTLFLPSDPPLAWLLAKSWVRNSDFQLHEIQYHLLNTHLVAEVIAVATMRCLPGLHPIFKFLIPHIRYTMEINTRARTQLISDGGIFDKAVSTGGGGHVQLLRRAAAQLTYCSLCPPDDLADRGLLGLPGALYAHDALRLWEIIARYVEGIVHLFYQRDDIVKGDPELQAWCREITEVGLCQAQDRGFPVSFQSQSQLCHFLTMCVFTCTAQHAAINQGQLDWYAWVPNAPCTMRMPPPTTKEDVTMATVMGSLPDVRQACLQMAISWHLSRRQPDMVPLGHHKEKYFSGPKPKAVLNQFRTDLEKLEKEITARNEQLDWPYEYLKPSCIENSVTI
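Hydroperoxide product was detected by ferrous iron/xylenol orange as the 573 to 405 nm absorbance ratio. Arachidonic acid at 40 uM (final) was turned over for 30 min at room temperature by 150 nM human 12hLO, pH 7.0 Hepes buffer, after 15 min compound preincubation.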
DT40 TDP1 no CPT – qHTS for Inhibitors of human tyrosyl-DNA phosphodiesterase 1 (TDP1): qHTS in cells in absence of CPT. DT40 Tdp1-/- hTDP1 cells, no CPT, ATP luminescence, 48 h. Potency, µM (doses to about 46.2 µM), inactives show at the highest dose activity change, negative = growth inhibition, usual class: inhibitors. 15% of 420,000 active; also: potency is read from the fitted curve at half-maximal effect; nearly all actives have a fitted effect of over 55% in size
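Cells were dispensed at 400 per well, compounds added by pin tool, plates incubated ≥48 hr at 37 °C, then CellTiter-Glo added for 30 min at room temperature before luminescence reading. Line: DT40 Tdp1-/- complemented with hTDP1; camptothecin omitted.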
DT40 TDP1 CPT – DT40-hTDP1 cell growth loss with CPT. chicken DT40 Tdp1-/-;hTDP1 cells + 20 nM CPT, ATP luminescence, 48 h. Potency, µM (doses to about 46.2 µM), for inactives: at the top dose activity change, negative = growth inhibition, most hits filed as inhibitors. 12% of 420,000 active. AID 686979; also: potency is read from the fitted curve at half-maximal effect; nearly all actives have a fitted effect of over 55% in size
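Cell growth measured by CellTiter-Glo luminescence after a minimum 48 h, 37 C compound exposure with 20 nM CPT in Tdp1-knockout DT40 cells stably expressing hTDP1, seeded 400/well; qHTS titration format.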
HT1080-NT tox – kills 2HG-producing HT-1080-NT fibrosarcoma cells; HT-1080-NT fibrosarcoma viability, CellTiter-Glo ATP luminescence, 48 h; Potency, µM (highest dose often 46.1 µM), for inactives: top-dose activity, negative = less viability, most hits filed as cytotoxic; 1.6% of 360,000 active; AID 686970;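 also: NT is the 2HG producing partner of a matched IDH1 knockdown line; potency is read from the fitted curve at half-maximal effect; 0% = DMSO-treated cells and -100% = media-only wells without cells; nearly all actives have a fitted effect of over 55% in size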
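Compounds were tested in concentration-response format on HT-1080-NT cells for 48 hours at 37 degrees C. Cell viability came from CellTiter-Glo luminescence; curves were classified by r2, response magnitude and activity.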
Active calls of the source: *; u = inconclusive; x = no result given; [ ] = remark or other dose. The full list was thinned out, with hits kept by preference. Unless noted, calls follow the shape of the dose curve; as a rule, active = well fitted curve in the direction sought with a large enough effect; inconclusive = small, poorly fitted or top-dose-only effect, or another doubt; inactive = no such curve, though single readings can be large; an effect the other way counts as inactive or inconclusive. Unless noted, % is scaled to controls: 0 for no effect and ±100 for the full control effect.

SMILES	IL1B secr inh	HT1080 IDH1KD tx	ALOX12 inh	DT40 TDP1 no CPT	DT40 TDP1 CPT	HT1080-NT tox
Cc1ccc(C)c(NC(=O)C(Sc2ccc(S(=O)(=O)N3CCCC3)cn2)c2ccccc2)c1 (stereo not given)	x	x	-16%	x	x	x
CCOc1ccc(Oc2ccccc2NC(=O)c2ccoc2)cc1	x	x	-11%	x	x	x
CCCC(=O)N1CCC1(C)C(=O)Nc1cc(-c2ccccc2)nn1C (stereo not given)	92	-14%	-24%	-74%	u	-2%
CCN(CC)S(=O)(=O)c1ccc(OC(C)C)c(NC(=O)c2c3c(nc4ccccc24)CCN(Cc2ccccc2)C3)c1	-14	-11%	-19%	12µM*	13µM*	-9%
CNC(=O)[C@@H]1CN(C(=O)Cn2nc(C(F)(F)F)cc2C)C[C@H]1c1n[nH]c(C)n1	x	x	30%	x	x	x
COc1ccc(OC)c(C2=Nn3c(nnc3-c3cc(OC)c(OC)c(OC)c3)SC2)c1	0	u	-21%	16µM*	21µM*	u
COc1cc(C2CC(=O)Nc3nc(-c4ccccc4)[nH]c(=O)c32)cc(OC)c1OC (stereo not given)	x	x	60%	x	x	x
COc1cc(OC)c(N(C)C(=O)c2sc3nc4n(c(=O)c3c2C)CCCCC4)cc1Cl	x	x	0%	-2%	17%	x
CCCc1nnc(NC(=O)c2cc(-c3ccc4c(c3)OCCO4)on2)s1	x	x	5%	x	x	x
COC(=O)/C=C1\SC(=NC(=O)c2cccc(Cl)c2)NC1=O	-10	20%	u	u	21µM*	26%
CN(C(=O)CSc1nc(-c2ccccc2)no1)c1ccc(F)cc1	x	x	-16%	u	u	x
O=C(Nc1nc(-c2ccc(S(=O)(=O)N3CCCC3)cc2)cs1)c1cccs1	u	-14%	2%	15µM*	u	0%
Cc1cc(N2C(=O)C(O)=C(C(=O)c3cc4ccccc4o3)C2c2ccc(Cl)cc2)no1 (stereo not given)	-9	-11%	40µM*	-8%	-11%	0%
O=C(C1=C[C@H](c2csc3ccccc23)C[C@H](OCCCCO)O1)N1CCN(Cc2ccc3c(c2)OCO3)CC1	-54*	u	u	u	u	-29%
Cc1nc2ccccc2c2oc(C(=O)NCc3ccccn3)cc12	1	-18%	23%	u	u	-1%
O=c1c2c([nH]c3ccc(Br)cc13)CCCC2	-10	-3%	155%	u	23µM*	1%
COc1cc2c(-c3ccc4cc[nH]c4c3)c(-c3ccc(C#N)cc3)oc(=O)c2cc1OC	15	-8%	-17%	9.2µM*	5.8µM*	-4%
O=C(Nc1cc(F)ccc1F)N1CCN(c2ccnc3cc(Cl)ccc23)CC1	u	-3%	0%	5.2µM*	4.1µM*	-8%
CCc1ccc(-n2ccc(=O)c(C(=O)Nc3nnc(C(C)C)s3)n2)cc1	x	x	-19%	x	x	x
O=C(CCCc1ccccc1)Nc1ccc(Br)cc1F	-11	-6%	x	u	15µM*	1%
CCC(=O)NC(c1ccc(N(C)C)cc1)c1c(O)ccc2ccccc12 (stereo not given)	-1	-5%	-3%	u	-26%	-4%
CC(=O)OC[C@H]1O[C@@H](n2ncc(=O)[nH]c2=O)[C@H](OC(C)=O)[C@@H]1OC(C)=O	92	u	-6%[22.9 µM]	11µM*	u	-8%
O=C(c1cccc(Cl)c1)N1CCN(c2ccc3c(c2)C2CC3CCN2C(=O)OCc2ccccc2)CC1 (stereo not given)	-29	u	u	15µM*	u	u
COc1ccc(Nc2ncnc3onc(-c4ccc(Cl)cc4)c23)cc1Cl	x	x	-5%	16µM*	18µM*	x
O=C(N[C@@H]1CN(c2ncccn2)C[C@H]1CO)c1ccc2c(c1)OCO2	x	x	1%	x	x	x
SMILES	IL1B secr inh	HT1080 IDH1KD tx	ALOX12 inh	DT40 TDP1 no CPT	DT40 TDP1 CPT	HT1080-NT tox
Cc1cc(SCc2cc(=O)[nH]c3ccccc23)nc2ccccc12	45	u	18%	u	23µM*	-20%
O=C(O)c1cccc(S(=O)(=O)Nc2ccc(Cc3ccncc3)cc2)c1	5	7%	-1%	24%	-14%	8%
CC(C)(C)C(=O)c1c(N)[nH]c(C(=O)c2ccccc2)c1-c1ccc(C(F)(F)F)cc1	2	-15%	1%	23µM*	u	2%
CC(NC(=O)c1[nH]c2ccc(Cl)cc2c1Cl)C(N)=O (stereo not given)	x	x	-29%	x	x	x
Cc1cc(C)c2nc(-c3ccc(N)cc3)cc(C(=O)O)c2c1	x	x	-16%	x	x	x
COc1ccc(C(=O)/C=C/C(=O)N(CC(=O)NC2CCCCC2)Cc2ccccc2OC)c(O)c1	-100*	u	-14%	2.1µM*	1.6µM*	u
CC(=O)N1CC2(CCN(CCc3ccccn3)CC2)CC1C(=O)O (stereo not given)	x	x	-20%	x	x	x
Cc1c(Cl)cccc1NC(=S)N1CCN(Cc2ccccc2)CC1	0	1%	0%	-14%	-28%	3%
Clc1ccc(-c2nc3ccc(Br)cn3c2Cc2ccccc2)cc1	18	2%	u	21µM*	23µM*	8%
CCOC(=O)c1cc(-c2ccccc2)sc1NC(=O)CCN1CCOCC1	x	x	-20%	x	x	x
CN1CCN(c2cc(C(=O)O)c3cc(NC(=O)c4ccc(Cl)cc4)ccc3n2)CC1	x	x	-82%	x	x	x
Brc1ccc(-c2nc3ccc(Br)cn3c2Cc2ccccc2)cc1	-16	u	u	21µM*	u	u
CC1(C(=O)NCc2ccccc2Br)CCN1C(=O)Cc1ccc(-c2ccccc2)cc1 (stereo not given)	-11	u	9%	u	u	16µM*
CCOC(=O)c1ccccc1NC(=O)CSc1ccc(-c2ccccn2)nn1	149	-26%	0%	u	3.7µM*	-14%
O=C(COc1cccc(NC(=O)c2ccccc2)c1)c1ccccc1	-8	-16%	2%	u	16µM*	-2%
Cc1ccc(NC(=O)c2nc3ccccc3nc2N2CCCC2)cc1	x	x	17%	x	x	x
Cc1noc(C)c1-c1nc(Nc2ccncc2)c2ccccc2n1	x	x	u	u	-12%	x
CC#CCn1cc2c3c(cccc31)[C@H](CC(C)C)N[C@H](C(=O)N1CCN(C)CC1)C2	x	x	54%[176 µM]	x	x	x
O=C(CCC1N=C2c3ccccc3N=C(SCc3ccc(Cl)cc3)N2C1=O)NCc1ccco1 (stereo not given)	u	-20%	-8%	u	u	-3%
